The source made the active and inactive calls. How the source made its calls: active means hit-call score of the fitted dose curve at least 0.9, where 1 is the maximum; inconclusive means response in the unintended direction; inactive means score below 0.9.

Estrogen receptor (Homo sapiens), sequence (P03372 whole entry, looked up, the tested form may be a part): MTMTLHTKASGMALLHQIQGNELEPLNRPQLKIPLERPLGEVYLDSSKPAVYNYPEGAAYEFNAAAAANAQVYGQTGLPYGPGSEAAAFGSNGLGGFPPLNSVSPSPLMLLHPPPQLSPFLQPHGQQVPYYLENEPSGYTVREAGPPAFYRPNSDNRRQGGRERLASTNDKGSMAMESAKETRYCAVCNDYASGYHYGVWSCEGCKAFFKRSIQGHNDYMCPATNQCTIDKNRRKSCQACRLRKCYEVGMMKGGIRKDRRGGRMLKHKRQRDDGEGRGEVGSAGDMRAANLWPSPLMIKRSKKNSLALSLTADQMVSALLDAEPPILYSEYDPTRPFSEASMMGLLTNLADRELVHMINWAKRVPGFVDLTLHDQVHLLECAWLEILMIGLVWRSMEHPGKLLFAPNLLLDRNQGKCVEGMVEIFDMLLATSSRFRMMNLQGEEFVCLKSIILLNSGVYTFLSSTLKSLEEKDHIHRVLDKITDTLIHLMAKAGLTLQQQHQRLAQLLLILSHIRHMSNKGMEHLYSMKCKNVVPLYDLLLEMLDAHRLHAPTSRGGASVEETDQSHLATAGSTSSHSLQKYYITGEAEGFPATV

In this experiment the target is Estrogen receptor (Homo sapiens) (UniProt P03372). Description: OT_ER_ERaERa_1440: Odyssey Thera (OT) 24-hour HEK293T Protein-Complementation Assay for Estrogen Receptor-alpha/-alpha Homodimer (AID 2283349).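 Further: hits raise fluorescence above DMSO for agonists and antagonists alike.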 How it is done:
OT_ER_ERaERa_1440 is a cell-based assay that uses HEK293T, a human kidney cell line, with measurements taken at 24 hours after chemical dosing in a 384-well plate.OT_ER_ERaERa_1440 is one of one assay component(s) measured or calculated from the OT_ER_ERaERa_1440 assay. It is designed to make measurements of protein fragment complementation, a form of binding reporter, as detected with fluorescence intensity signals by Protein-fragment Complementation technology.Data from the assay component OT_ER_ERaERa_1440 was analyzed into 1 assay endpoint. This assay endpoint, OT_ER_ERaERa_1440, was analyzed in the positive analysis fitting direction relative to DMSO as the negative control and baseline of activity. Using a type of binding reporter, measures of receptor for gain-of-signal activity can be used to understand the binding at the pathway-level as they relate to the gene ESR1. Furthermore, this assay endpoint can be referred to as a primary readout, because the performed assay has only produced 1 assay endpoint. To generalize the intended target to other relatable targets, this assay endpoint is annotated to the nuclear receptor intended target family, where the subfamily is steroidal.
Protein-fragment complementation assay, or PCA, is a method for the identification and quantification of protein-protein interactions. In the PCA, the proteins of interest ("bait" and "prey") are each covalently linked to fragments of a third protein (e.g. DHFR, which acts as a "reporter"). Interaction between the bait and the prey proteins brings the fragments of the reporter protein in close proximity to allow them to form a functional reporter protein whose activity can be measured. The OT ER alpha / ER alpha assay is a homodimer PCA of the ligand binding domain (amino acids 310-547) of human ER alpha stably expressed in HEK293T cells. […] Fluorescent signal in the basal state of the assay is very low and is primarily punctuate and cytoplasmic. Modulation of this assay is quantified as an increase in mean fluorescence intensity in the nucleus (for agonists) or in the nucleus and cytoplasm (antagonists) relative to vehicle controls, and can be quantified on a high content imaging device or a laser scanning cytometer. The latter instrument is favored for this assay because of the rapid mode of data acquisition, the ability to acquire data from the entire cell population in a well (as opposed to a fraction of the well on the high content devices) and the larger dynamic range typically achieved with this instrument. To assess sensitivity of the ER alpha/ER alpha LBD assay to ligand, cells were treated with the ER agonist 17 beta-estradiol (E2) in 10-point concentration- response format for 24 hours and monitored response on a laser scanning plate cytometer (Acumen eX3; TTP Lab Tech).
Take `O=C1C=CC(=O)N1c1ccccc1`: the result was inactive.

As for `CCCCOC(=O)C(C)O` (stereo not drawn), the molecule was called inactive.

On to `CCN=C1C=CC(=C(c2ccc(N(CC)CC)cc2)c2ccc(N(CC)CC)cc2)c2ccccc21`, for which the molecule was classed as inactive.

With `CC(C)Nc1ccc(NC(C)C)c2c1C(=O)c1ccccc1C2=O`, the molecule was called inactive.

As to `CC(=O)CCC(C)C`, the AC50 is 69.3 µM (active).

For the molecule `Cc1ccc(O)c(-n2nc3ccccc3n2)c1`, the outcome was inactive.

Turning to `CCCCCCCCCCCCC[N+](C)(C)Cc1ccccc1`, the molecule was classed as inactive.

`COCCOCCC[Si](C)(O[Si](C)(C)C)O[Si](C)(C)C`: the AC50 is 76.1 µM (active).

Consider `CCOC(=O)C1CC(=O)C(=C(O)C2CC2)C(=O)C1` (stereo not drawn), for which the call was inactive.

On to `CCOC(OCC)OCC`, for which the call was inactive.

Turning to `CCc1cc(Cc2cc(CC)c(N)c(CC)c2)cc(CC)c1N`, the result was inactive.

`O=C(c1ccccc1)c1ccc(O)cc1O`: the AC50 was 22.7 µM (active).

As to `CCN=c1cc2oc3cc(NCC)c(C)cc3c(-c3ccccc3C(=O)OCC)c-2cc1C`, the half-maximal activity concentration (AC50) was 62.3 µM (active).

With `CCCCCCCC/C=C\CCCCCCCC(=O)OCC(O)CO` (stereo not drawn), the outcome was inactive.

On to `CCCCCCCC/C=C\CCCCCCCC(=O)N(C)CC(=O)O`, for which the outcome was inactive.

As for `CCCCOC(=O)[C@H](C)O`, the outcome was inactive.

As for `Cc1ccc([N+](=O)[O-])c(C)c1`, the result was inactive.

Take `CC(C)(C)c1cc(Cc2cc(C(C)(C)C)c(O)c(C(C)(C)C)c2)cc(C(C)(C)C)c1O`: the molecule was classed as inactive.

Turning to `CC(C)(C)c1cc(CCC(=O)OCC(COC(=O)CCc2cc(C(C)(C)C)c(O)c(C(C)(C)C)c2)(COC(=O)CCc2cc(C(C)(C)C)c(O)c(C(C)(C)C)c2)COC(=O)CCc2cc(C(C)(C)C)c(O)c(C(C)(C)C)c2)cc(C(C)(C)C)c1O`, the molecule was called inactive.

On to `N#Cc1ccccc1O`, for which the outcome was inactive.

`CCCCCCCCn1sc(Cl)c(Cl)c1=O`: the molecule was called inactive.

`CCCCCCCCCCCCCC[P+](CCCC)(CCCC)CCCC`: the result was inactive.

Regarding `CCC(Cc1c(I)cc(I)c(N)c1I)C(=O)O` (stereo not drawn), the molecule was called inactive.

In the case of `F[Si-2](F)(F)(F)(F)F`, the result was inactive.

For the molecule `CC(C)OC=O`, the result was inactive.

With `OCC1CCCO1` (stereo not drawn), the molecule was classed as inactive.

Turning to `CCCCC(CC)COC(=O)c1ccc(N(C)C)cc1` (stereo not drawn), the call was inactive.

On to `CCCCCCCCCc1ccc(OCCO)cc1`, for which the AC50 is 19.7 µM (active).

The values above are taken from PubChem BioAssay (EPA / NIEHS).
